Compound activity: PubChem, National Center for Advancing Translational Sciences (NCATS)
Pol eta inh = qHTS for Inhibitors of Polymerase Eta; DNA polymerase eta (Homo sapiens), Q9Y253; recombinant Pol eta, fluorescent DNA replication assay; Potency, µM (top dose mostly 114 µM), most hits filed as inhibitors; 1.2% of 390,000 active; AID 588591, 2011
Target sequence (Q9Y253 whole entry, looked up): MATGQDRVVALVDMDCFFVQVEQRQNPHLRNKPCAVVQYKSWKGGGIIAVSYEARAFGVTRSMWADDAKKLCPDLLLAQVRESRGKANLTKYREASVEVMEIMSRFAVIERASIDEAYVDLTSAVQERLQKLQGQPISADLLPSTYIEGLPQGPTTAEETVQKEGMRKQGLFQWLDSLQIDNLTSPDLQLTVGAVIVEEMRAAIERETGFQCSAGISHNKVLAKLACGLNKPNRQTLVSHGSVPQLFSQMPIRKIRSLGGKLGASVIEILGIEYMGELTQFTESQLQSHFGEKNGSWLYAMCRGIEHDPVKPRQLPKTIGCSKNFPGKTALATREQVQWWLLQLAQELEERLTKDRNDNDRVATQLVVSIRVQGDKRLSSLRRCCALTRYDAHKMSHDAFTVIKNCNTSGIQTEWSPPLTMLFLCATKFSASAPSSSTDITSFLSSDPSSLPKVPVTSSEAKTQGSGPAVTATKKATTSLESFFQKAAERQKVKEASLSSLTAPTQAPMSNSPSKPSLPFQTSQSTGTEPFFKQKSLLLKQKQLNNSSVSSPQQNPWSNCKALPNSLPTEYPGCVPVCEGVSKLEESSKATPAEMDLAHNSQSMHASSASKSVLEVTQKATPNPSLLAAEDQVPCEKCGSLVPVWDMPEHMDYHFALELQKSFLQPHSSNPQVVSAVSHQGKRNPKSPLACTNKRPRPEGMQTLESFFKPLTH
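Fluorescent replication assay: 50 nM final substrate added after a 15 min room-temperature compound preincubation with 10 nM enzyme. Signal taken at 0 min and again at 10 min.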
POLK inh = qHTS for Inhibitors of Polymerase Kappa. DNA polymerase kappa (Homo sapiens), Q9UBT6. Potency, µM (titrated, usually from 107 µM), usual class: inhibitors. 0.53% of 400,000 active. purified Pol kappa, fluorescent DNA synthesis assay, 10 min
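50 nM final substrate added after 15 min RT preincubation of 10 nM Pol kappa with compound; fluorescence read at 0 and 10 min.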
GLS inh = qHTS for Inhibitors of Glutaminase (GLS); Glutaminase kidney isoform, mitochondrial (Homo sapiens), O94925; GLS enzymatic activity, qHTS titration; Potency, µM (series often up to 45.5 µM), hits mostly inhibitors; 0.21% of 410,000 active; AID 624170, 2012
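Enzyme dispensed in phosphate buffer (45 mM, pH 8.2, 0.02% Tween-20), compounds pinned in, then 1 mM L-glutamine solution and the glutamate oxidase–HRP–Amplex Red mix added; fluorescence read immediately and again after 30 min at room temperature.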
POLI inh = qHTS for Inhibitors of Polymerase Iota. Pol iota fluorescent replication assay, 10 min. Potency, µM (highest dose often 115 µM), hits mostly inhibitors. DNA polymerase iota (Homo sapiens), Q9UNA4. 1% of 390,000 active
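Fluorescent replication assay read twice, at 0 min and 10 min after adding 50 nM (final) substrate. Enzyme (10 nM) and compounds were first incubated 15 min at room temperature; enzyme-free buffer wells were negative controls.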
KAT2A inh = qHTS Assay for Inhibitors of GCN5L2; 0.21% of 390,000 active; Histone acetyltransferase KAT2A (Homo sapiens), Q92830; GCN5L2 HAT assay, ThioGlo1 CoA-SH fluorescence; Potency, µM (titrated, usually from 58.9 µM), usual class: inhibitors
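Preincubate 20nM GCN5L2 with compound 15 min, RT → add 50uM ThioGlo1 + 75uM H3(1-25) + 70uM acetyl-CoA → read fluorescence 0 and 20 min. Primary qHTS; fluorescent artifacts likely.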
Pol beta inh = qHTS Assay for Inhibitors of DNA Polymerase Beta | Pol beta primer extension/strand displacement, fluorescence kinetic | AID 485314, 2010 | P06746 | 1.3% of 340,000 active | Potency, µM (series often up to 114 µM), hits mostly inhibitors
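Homogeneous kinetic assay of primer extension and strand displacement by 10 nM Pol beta, preincubated 15 min at room temperature with compound before 50 nM substrate (final) was added. Read at 0 and 10 min; four-parameter Hill fit.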
A number is an active result; n = inactive; u = inconclusive; x = no result shown; ! = repeats disagree; [ ] = dose if it differs, or a comment. Compounds with a hit are over-represented: about 2.4% of the library has one in this group of screens. The call rests on the fitted dose curve; in most records, active means well fitted inhibition curve with a large enough effect; inconclusive means small, poorly fitted or top-dose-only effect, or another doubt; inactive means no such curve, though single readings can be large or run the other way.

SMILES | Pol eta inh | POLK inh | GLS inh | POLI inh | KAT2A inh | Pol beta inh
CC(C)CC(=O)NC(Oc1ccc(Cl)cc1)C(Cl)(Cl)Cl (stereo not drawn) | n | n | n | n | 0.71µM | n
COc1ccc(/C=C2/C(=O)NC(=O)N(c3ccccc3)C2=O)cc1CN1C(=O)c2ccccc2C1=O | n | n | n | n | n | n
CC#C[C@]1(O)CC[C@H]2C3C=C(C)C4=CC(=O)C=C[C@]4(C)[C@H]3[C@@H](O)C[C@@]21C (stereo partly drawn) | x | n | x | x | n | x
Cc1cc(C=C(C#N)C#N)ccc1N1CCCC1 | n | n | n | 89µM | n | n
O=C(NCc1ccccc1)c1cccc(Nc2nc3ccccc3n3nnnc23)c1 | n | n | n | u | n | n
Cc1cc(/C=C/c2ccnc3ccccc23)ccc1N(CCCl)CCCl | x | n | x | u | x | x
Cc1c(N)nc([C@@H](CC(N)=O)NC[C@H](N)C(N)=O)nc1C(=O)N[C@H](C(=O)N[C@H](C)[C@H](O)[C@H](C)C(=O)N[C@@H](C(=O)NCCc1nc(-c2nc(C(=O)NCCC[S+](C)C)cs2)cs1)[C@H](C)O)[C@H](O[C@@H]1O[C@@H](CO)[C@@H](O)[C@H](O)[C@@H]1O[C@H]1O[C@H](CO)[C@H](O)[C@H](OC(N)=O)[C@@H]1O)c1cnc[nH]1 | x | x | n | x | x | x
C[C@@H]1CN([C@@H](C)CO)C(=O)CCCn2nncc2CO[C@@H]1CN(C)C(=O)Nc1ccc(N2CCCCC2)cc1 | n | x | n | x | x | x
Cn1cccc1/C=C1/C(=O)NC(=O)N(C(C)(C)C)C1=O | n | n | n | n | n | n
Cc1cc(/C=C/c2cccc3sc(C)[n+](CCCCI)c23)ccc1N(CCCl)CCCl | x | 56µM | x | 79µM | x | x
C=CCN1C(=O)NC(=O)/C(=C/c2cc3c4c(c2)CCCN4CCC3)C1=O | 45µM | u | n | 20µM | n | u
CC(N)[C@@H](O)c1ccccc1 (stereo partly drawn) | x | n | x | x | n | x
CCc1ccc(N2C(=O)NC(=O)/C(=C/c3cccn3CCOc3ccc(C(C)CC)cc3)C2=O)cc1 (stereo not drawn) | n | n | n | u | n | n
CNCCc1ccc(O)c(O)c1 | n | u | n | 89µM | n | n
Oc1ccc2c3c1O[C@H]1c4[nH]c5c(c4C[C@@]4(O)[C@@H](C2)N(CC2CC2)CC[C@]314)C[C@]1(O)[C@H]2Cc3ccc(O)c4c3[C@@]1(CCN2CC1CC1)[C@@H]5O4 | x | n[19.4 µM] | x | x | n | x
CN1C(=O)C(=Cc2ccc(N3CCCCC3)o2)C(=O)N(C)C1=S | u | n | n | n | n | n
CC(N)C(O)c1ccc(O)c(O)c1 (stereo not drawn) | x | 3.2µM! | x | x | n | x
Cc1cc(C=C2C(=O)N(C)C(=S)N(C)C2=O)c(C)n1-c1ccncc1 | 35µM | n | u | n | n | u
Cc1ccc(NP(=O)(Oc2ccccc2F)Oc2ccccc2F)cc1C | n | u | n | 89µM | n | n
CC(=O)O[C@H]1C(=O)[C@@]2(C)C([C@H](OC(=O)c3ccccc3)[C@]3(O)C[C@H](OC(=O)[C@H](O)[C@@H](NC(=O)c4ccccc4)c4ccccc4)C(C)=C1C3(C)C)[C@]1(OC(C)=O)CO[C@@H]1C[C@@H]2OC(=O)[C@H](C)NC(=O)c1ccc(-c2c3ccc(=O)cc-3oc3cc(O)ccc23)c(C(=O)O)c1 (stereo partly drawn) | x | 4.7µM | x | x | u | x
COc1ccc(CC(=O)NC(=S)NNC(=O)COc2c(C)cccc2C)cc1 | n | n | n | n | n | n
CCCCCc1cc(O)c2c(c1)OC(C)(C)C1CC=C(C)CC21 (stereo not drawn) | x | n[19.4 µM] | n | x | n | x
O=S(=O)(CCN1CCN(c2ccccn2)CC1)c1ccc(Cl)cc1Cl | n | n | n | n | n | n
CCOP(=S)(OCC)Oc1ccc(Cl)cc1Cl | x | n | x | x | n | x
Cn1cccc1/C=C1\C(=O)NC(=O)N(CCC2=CCCCC2)C1=O | n | n | n | u | n | n
NC(N)=Nc1ccc2[nH]c3c(c2c1)C[C@@]1(O)[C@H]2Cc4ccc(O)c5c4[C@@]1(CCN2CC1CC1)[C@H]3O5 | n | n | n | u | 3.5µM | n
